Assay outcomes: PubChem, National Center for Advancing Translational Sciences (NCATS)
This is a sample that favours compounds with a hit; in the whole collection about 3.3% have one here.
VACV mCherry inh: qHTS for Stage-Specific Inhibitors of Vaccinia Orthopoxvirus: mCherry Reporter Primary qHTS; hit rate 0.63% among 310,000; Potency, µM (series often up to 36.5 µM), inactives show top-dose activity change, negative = inhibition, most hits filed as inhibitors; Vaccinia virus mCherry reporter infection, fluorescence; calls by dose curve; tested in A549 cells; note: % is set by controls: 0 for no effect and ±100 for the full control effect; nearly all actives have a fitted effect of over 35% in size
VACV Venus inh: qHTS for Stage-Specific Inhibitors of Vaccinia Orthopoxvirus: Venus Reporter Primary qHTS. Vaccinia virus Venus reporter expression, fluorescence. Potency, µM (top dose mostly 36.5 µM), inactives show at the top dose activity change, negative = inhibition, hits mostly inhibitors. hit rate 0.46% among 330,000. AID 720580, 2013; calls by dose curve; tested in A549 cells; note: % is set by controls: 0 for no effect and ±100 for the full control effect; nearly all actives have a fitted effect of over 30% in size
HCV inhibitor: qHTS Assay for Inhibitors of Hepatitis C Virus (HCV). Huh7.5.1 HCVcc-Cre infection, luciferase reporter, 44 h. Potency, µM (series often up to 41.8 µM), inactives show at the top dose activity change, negative = inhibition, actives largely listed as inhibitors. hit rate 3.4% among 340,000. AID 651820, 2012; note: % is set by controls: 0 for no effect and ±100 for the full control effect
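Infectious HCVcc-Cre (~0.5 moi) was added to cells just after compound, with cells seeded 4 h earlier at 1,000 per well. Luciferase activity after 44 h culture reported infection; substrate was incubated 15 min at room temperature before reading.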
HCV confirm: qHTS Assay for Inhibitors of Hepatitis C Virus (HCV): Confirmation Assay for Cherry-picked Compounds; AID 720575, 2013; hit rate 78% among 640; HCVcc-Cre infectious virus cell assay, luciferase, inhibition; shares compounds with HCV inhibitor; Potency, µM (top dose mostly 41.8 µM), without a hit: at the top dose activity, negative = inhibition, hits mostly inhibitors; note: nearly all actives have a fitted effect of over 80% in size
HCV cytotox: qHTS Assay for Inhibitors of Hepatitis C Virus (HCV): Cytotoxicity Counterscreen for Cherry-picked Compounds; shares compounds with HCV inhibitor; HCV host cell line cytotoxicity counterscreen; Potency, µM (series often up to 41.8 µM), inactives show top-dose activity change, negative = cytotoxicity, hits mostly inhibitors; hit rate 22% among 640;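 note: 44 h compound exposure; % is set by controls: 0 for no effect and ±100 for the full control effect; nearly all actives have a fitted effect of over 55% in size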
* marks the source's active call; other numbers are inactive results. Unless noted, calls come from the whole dose curve; as a rule, active = well fitted curve in the direction sought with a large enough effect; inconclusive = small, poorly fitted or top-dose-only effect, or another doubt; inactive = no such curve, though single readings can be large; an effect the other way counts as inactive or inconclusive. Potency is the fitted concentration of half-maximal effect.

What do the screens show for `CN1CCN(c2cc(-c3ccccc3)nc3cc(-c4ccc(F)cc4)nn23)CC1`?
VACV Venus inh: -17%; HCV inhibitor: inconclusive

How did CCCCCn1c(=O)[nH]c2cc(C(=O)NCCCN3CCC(C)CC3)ccc2c1=O do in these assays?
HCV inhibitor: 4.5µM*; HCV confirm: 16µM*; HCV cytotox: 39%

How did CCN1CCN(S(=O)(=O)c2cc(OCC(=O)NC3CCCCC3)c(C)cc2Cl)CC1 do in these assays?
HCV inhibitor: 7.1µM*; HCV confirm: 4µM*; HCV cytotox: 7µM*

Results for CCOC(=O)Cc1nn(CC)c(=O)c2ccccc12 ?
HCV inhibitor: 17%

How did FC(F)(F)c1ccc(/C=N/NC(=S)NC2CCCCC2)cc1 do in these assays?
VACV mCherry inh: -8%; VACV Venus inh: -13%; HCV inhibitor: 7%

What do the screens show for `COc1ccc(Br)cc1/C=C/C(=O)Nc1ccc(C)cc1`?
VACV mCherry inh: inconclusive; VACV Venus inh: -29%; HCV inhibitor: inconclusive; HCV confirm: 7µM*; HCV cytotox: 8%

Results for O=C(Nc1sc2c(c1C(=O)O)CCC2)c1cccs1 ?
VACV mCherry inh: inactive; VACV Venus inh: -25%; HCV inhibitor: -22%

What do the screens show for `COc1ccc(S(=O)(=O)Nc2ccc3c(c2)C(=O)N([C@H](C)CO)C[C@H](C)[C@H](CN(C)Cc2ccc(C(=O)O)cc2)O3)cc1`?
VACV mCherry inh: -2%; VACV Venus inh: 4%; HCV inhibitor: -2%

What do the screens show for `CC(OC(=O)c1ccccc1OCCOc1ccccc1)C(=O)Nc1ccc(Br)cc1` (stereo not given)?
VACV mCherry inh: -13%; VACV Venus inh: -15%

How did Cc1c(C(=O)Nc2cccc([N+](=O)[O-])c2)csc1-c1ccccc1 do in these assays?
VACV mCherry inh: inactive; VACV Venus inh: -10%; HCV inhibitor: 7.1µM*; HCV confirm: 11µM*; HCV cytotox: inconclusive

What do the screens show for `CC(C)NC1CCC(Nc2ccnc3cc(Cl)ccc23)CC1` (stereo not given)?
VACV mCherry inh: -7%; VACV Venus inh: -21%; HCV inhibitor: 2.8µM*; HCV confirm: 4µM*; HCV cytotox: -72%

How did Cc1cc(C(=O)Nc2ccccc2-c2nc(CNC(=O)c3sc(C)nc3C)c(C)o2)c(C)o1 do in these assays?
VACV mCherry inh: -3%; VACV Venus inh: 6%

Results for Cc1nn(C(=O)N(C)C)c(C)c1CN1C(=O)c2ccccc2C1=O ?
VACV mCherry inh: -18%; VACV Venus inh: -20%; HCV inhibitor: 0%

What do the screens show for `Cc1nn2c(N3CCN(C)CC3)cc(C(C)(C)C)nc2c1-c1ccccc1`?
VACV mCherry inh: inactive; VACV Venus inh: -3%; HCV inhibitor: inconclusive

Results for Cc1cc(NC(=S)N(CCN2CCCCC2)Cc2ccco2)ccc1Cl ?
VACV mCherry inh: -23%; VACV Venus inh: -20%; HCV inhibitor: 8.9µM*; HCV confirm: 25µM*; HCV cytotox: -14%

Results for Cc1c(C=Nc2ccc(S(=O)(=O)N(C)C)cc2)c(O)[nH]c(=O)c1C#N ?
VACV mCherry inh: -15%; VACV Venus inh: -8%; HCV inhibitor: -13%

How did Cc1ccc(CNc2ncnc3nc[nH]c23)cc1 do in these assays?
VACV mCherry inh: -1%; VACV Venus inh: -13%

How did Cc1ccnc2ncccc12 do in these assays?
VACV mCherry inh: -18%; VACV Venus inh: -4%

What do the screens show for `CCc1ccccc1NS(=O)(=O)c1ccc2c(c1)CC(=O)N2`?
VACV mCherry inh: -6%; VACV Venus inh: -5%

Results for CC(C)(O)C#Cc1ccc([C@@H]2C[C@H]3CN(c4ccccc4)C(=O)[C@]34CCCN24)s1 ?
VACV mCherry inh: inconclusive; VACV Venus inh: inconclusive; HCV inhibitor: inconclusive; HCV confirm: 7µM*; HCV cytotox: -83%

What do the screens show for `COc1cc(C(=O)Nc2cccc(NC(=O)c3cccs3)c2)cc(OC)c1OC`?
HCV inhibitor: inconclusive; HCV confirm: 13µM*; HCV cytotox: 72%
